The record followed here is PubChem BioAssay (Tox21).

A short description of assay [1]: qHTS assay to identify small molecule agonists of the hypoxia (HIF-1) signaling pathway - cell viability counter screen (AID 1224844; calls by dose curve; further: nearly all actives have a fitted effect of over 50% in size). The essentials:
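Cytotoxicity measured by CellTiter-Glo ATP luminescence in the wells also read for beta-lactamase signal. Cells were HRE-bla ME-180 (2,000/well, 0.5% dialyzed FBS), exposed to compounds for 17 h at 37C.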
A general note: Quantitative high-throughput screening tests each substance at several concentrations.

The nature of assay [2]: qHTS assay to identify small molecule agonists of H2AX (AID 1224845; active means well fitted activation curve with a large enough effect in the signal ratio in the repeat runs, not every such curve was filed as active; the % refers to the signal ratio). The essentials: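 Wild-type CHO-K1 cells plated overnight, then exposed 3 hr at 37C to compounds at 15 concentrations (0.76% DMSO). Lysed, then HTRF anti-pH2AX(S139)-cryptate/anti-H2AX-d2 detection after 24 hr at room temperature; emissions 665 and 620 nm.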
The nature of assay [3]: qHTS assay to identify small molecule agonists of the hypoxia (HIF-1) signaling pathway (AID 1224846; active means well fitted activation curve with a large enough effect in the signal ratio in the repeat runs, not every such curve was filed as active; the % refers to the signal ratio). The method, boiled down: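 Compounds added to ME-180 cells carrying hypoxia-response-element beta-lactamase reporter (0.5% dialyzed FBS, 5 h preplating), 17 h at 37C; agonist activity detected by CCF4-AM B/G FRET read-out.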
The nature of assay [4]: qHTS assay to identify small molecule agonists of H2AX - cell viability counter screen (AID 1224847; calls by dose curve; further: top concentration of the series differs between compounds; nearly all actives have a fitted effect of over 30% in size). The essentials: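 Cytotoxicity counter screen in wild-type CHO-K1 cells: a 3 hr compound treatment at 37C across 15 concentrations, followed by CellTiter-Glo luminescence to gauge viable cells.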
A short description of assay [5]: qHTS assay to identify small molecule antagonists of the estrogen related receptor (ERR) signaling pathway from Tox21 library (AID 1224848). Further: nearly all actives have a fitted effect of over 50% in size. The method, boiled down:
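Tox21 10K compounds in DMSO tested for ERR pathway antagonism in NTP's ERR cell line; 18 h, 37 C exposure; ONE-Glo luminescence.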

Assay [6] in a line: qHTS assay to identify small molecule agonists of the estrogen related receptor (ERR) signaling pathway from Tox21 library (AID 1224849; calls by dose curve; further: nearly all actives have a fitted effect of over 15% in size). The note with it: ERR reporter cell line, ONE-Glo luciferase, 18 h. The essentials:
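Luminescent agonist read-out (One-Glo, 30-minute room-temperature incubation) following 18-hour compound treatment at 37 C of the ERR cell line, which had been plated 6 hours before dosing.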

A short description of assay [7]: qHTS RealTime-Glo MT Cell Viability Assay in HepG2 cells - 24 hour (AID 1224867). Further: nearly all actives have a fitted effect of over 50% in size. The essentials:
(§1)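 HepG2 cells were seeded at 600 cells/well together with NanoLuc luciferase and a cell-permeant prosubstrate, preincubated 5 h at 37 C/5% CO2, then pin-dosed with compounds in DMSO. Nonlytic luminescence from viable cells was read at each time point.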

Assay [8] can be described thus: qHTS RealTime-Glo MT Cell Viability Assay in HEK293 cells - 32 hour (AID 1224868). Further: top concentration of the series differs between compounds; nearly all actives have a fitted effect of over 50% in size. The essentials:
(§2)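 HEK293 cells were seeded at 600 cells/well together with NanoLuc luciferase and cell-permeant prosubstrate, preincubated 5 h at 37 C/5% CO2, then given compound in DMSO by pintool. Luminescence from viable-cell prosubstrate reduction was read repeatedly over 40 h.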

Assay [9] is described as follows: A CellTox Green Cytotoxicity Assay to monitor cytotoxicity in HEK293 cells - 0 hour (AID 1224869). Further: nearly all actives have a fitted effect of over 50% in size. Further: potency means the concentration at half of the fitted maximal effect. The essentials: (§3)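 Fluorescence from a DNA-binding dye excluded by viable cells was measured repeatedly in the same HEK293 wells (600 cells/well) during continuous compound exposure at 37 C. Each assay gives one read point: 0, 8, 16, 24, 32 or 40 h.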
The nature of assay [10]: A CellTox Green Cytotoxicity Assay to monitor cytotoxicity in HEK293 cells - 40 hour (AID 1224871). Further: nearly all actives have a fitted effect of over 45% in size. Further: potency means the concentration at half of the fitted maximal effect. The essentials: as §3
The nature of assay [11]: qHTS RealTime-Glo MT Cell Viability Assay in HEK293 cells - 16 hour (AID 1224872). The essentials: as §2
A short description of assay [12]: qHTS RealTime-Glo MT Cell Viability Assay in HEK293 cells - 40 hour (AID 1224874). Further: nearly all actives have a fitted effect of over 50% in size. The note with it: RealTime-Glo luminescence; max response: stronger effect = lower value. The method, boiled down: (§4)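 Luminescence, which tracks viable cell number through reduction of the prosubstrate to a NanoLuc substrate, was read over continuous 37 C culture. Cells (600/well) were premixed with reagent and rested 5 h before 23 nL of compound in DMSO was pinned.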

Assay [13] in a line: A CellTox Green Cytotoxicity Assay to monitor cytotoxicity in HEK293 cells - 24 hour (AID 1224875). Further: nearly all actives have a fitted effect of over 45% in size. The essentials:
as §3

Assay [14] is described as follows: A CellTox Green Cytotoxicity Assay to monitor cytotoxicity in HepG2 cells - 16 hour (AID 1224876). Further: nearly all actives have a fitted effect of over 45% in size. Further: potency means the concentration at half of the fitted maximal effect. The method, boiled down:
(§5)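 Real-time cytotoxicity: fluorescence of a cell-impermeant cyanine dye binding DNA of dead HepG2 cells, measured repeatedly (0–40 h) during compound exposure at 37 C. Cells seeded 600/well with reagent, dosed after 5 h.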

Assay [15] in a line: qHTS RealTime-Glo MT Cell Viability Assay in HepG2 cells - 32 hour (AID 1224877). Further: nearly all actives have a fitted effect of over 55% in size. The essentials:
as §1

A short description of assay [16]: qHTS RealTime-Glo MT Cell Viability Assay in HEK293 cells - 0 hour (AID 1224880). Further: top concentration of the series differs between compounds; nearly all actives have a fitted effect of over 45% in size. The method, boiled down: as §4
Assay [17] is described as follows: qHTS RealTime-Glo MT Cell Viability Assay in HepG2 cells - 40 hour (AID 1224870). Further: nearly all actives have a fitted effect of over 50% in size. The method, boiled down: (§6)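 HepG2 cells mixed with RealTime-Glo MT reagents (NanoLuc plus cell-permeant prosubstrate) were seeded at 600 cells/well, incubated 5 h at 37 C/5% CO2, then pinned with compounds in DMSO; nonlytic luminescence tracked viability during 40 h treatment.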
Assay [18] can be described thus: qHTS RealTime-Glo MT Cell Viability Assay in HepG2 cells - 8 hour (AID 1224873). Further: nearly all actives have a fitted effect of over 55% in size. The method, boiled down:
as §6

The nature of assay [19]: A CellTox Green Cytotoxicity Assay to monitor cytotoxicity in HepG2 cells - 24 hour (AID 1224878). Further: nearly all actives have a fitted effect of over 45% in size. Further: potency means the concentration at half of the fitted maximal effect. The method, boiled down:
as §5

Assay [20] in a line: A CellTox Green Cytotoxicity Assay to monitor cytotoxicity in HepG2 cells - 40 hour (AID 1224879). Further: nearly all actives have a fitted effect of over 40% in size. Further: potency means the concentration at half of the fitted maximal effect. The essentials:
as §5

“And” between values parts separate entries of the source, which are not always exact repeats. Identical values can stand only once. Records with an inconclusive call do not appear. More than one record can exist for a structure, and the calls need not agree. The source made the active and inactive calls. Unless noted, the call rests on the fitted dose curve; in most records, active means well fitted curve in the direction sought with a large enough effect in the repeat runs; inconclusive means weak or mixed curves; inactive means no such curve, though single readings can be large; an effect the other way counts as inactive or inconclusive.
On the % scale 0 is the no-effect control and ±100 the full control effect.

Regarding `Brc1ccc(Br)cc1`, the Potency entry in assay [1], in [2], in [4], in assay [5], in assay [7] and in [8] was “inactive” each time. The Potency result in assay [9], in [10], in assay [11], in assay [13], in assay [14] and in [15] was “inactive” throughout. Further, the Potency result in [16] is “inactive”. Besides, the outcome in assay [3] was inactive. Moreover, the activity change, positive = activation in [6] (at 92.4 µM (top of the series)) was 7.62% (inactive) and 5.83% (inactive). Moreover, the max response in assay [12] was 1.04% (inactive) and 3.61% (inactive).

`CCNCC`: the Potency entry in assay [1], in assay [2], in [4], in [5], in [7] and in assay [8] was “inactive” throughout. In addition, the Potency result in [9], in [17], in [10], in assay [11], in assay [18] and in [13] was “inactive” each time. For the same compound, the Potency entry in [14], in assay [15], in assay [19], in [20] and in [16] was “inactive” throughout. Besides, the compound was classed as inactive in [3]. Also, the activity change, positive = activation in assay [6] (at 92.4 µM (top of the series)) was 1.09% (inactive) and 1.12% (inactive). Moreover, the max response in [12] was -0.119% (inactive) and -1.58% (inactive).

Turning to `Clc1cccc(Cl)c1`, the Potency result in [1], in assay [2], in assay [4], in assay [5], in assay [7] and in [8] was “inactive” in each case. Also, the Potency entry in assay [9], in assay [17], in assay [10], in assay [11], in assay [13] and in assay [14] was “inactive” throughout. Moreover, the Potency result in [15], in assay [19] and in assay [16] was “inactive” each time. The result in assay [3] was inactive. Also, the activity change, positive = activation in assay [6] (at 92.4 µM (top of the series)) was -0.0986% (inactive) and 9.44% (inactive). The max response in assay [12] is 0.4% (inactive) and 0.365% (inactive).

On to `COP(=S)(OC)Oc1ccc(S(=O)(=O)N(C)C)cc1`, for which the Potency entry in assay [1], in assay [2], in [4], in [5], in assay [7] and in assay [8] was “inactive” in each case. The Potency entry in [9], in [10], in [11], in assay [13], in [14] and in assay [15] was “inactive” in each case. For the same compound, the Potency entry in [20] and in [16] was “inactive” each time. Also, the call in assay [3] was inactive. Also, the activity change, positive = activation in [6] (at 42.5 µM (top of the series)) is -5.44% (inactive); in assay [6] (at 92.4 µM (top of the series)), -12.4% (inactive). Further, the max response in [12] is -18.5% (inactive) and -16.7% (inactive).

As for `CN(C)c1ccccc1`, the Potency result in [1], in assay [2], in [4], in assay [5], in [7] and in assay [8] was “inactive” throughout. For the same compound, the Potency entry in [9], in assay [17], in assay [10], in assay [11], in assay [18] and in assay [13] was “inactive” each time. Besides, the Potency entry in assay [14], in assay [15], in assay [19], in assay [20] and in [16] was “inactive” each time. Also, the outcome in assay [3] was inactive. The activity change, positive = activation in assay [6] (at 92.4 µM (top of the series)) is -1.62% (inactive) and 6.09% (inactive). Also, the max response in assay [12] was 0.0564% (inactive) and 11.3% (inactive).

Take `CCCCOCC1CO1` (stereo not given): the Potency entry in assay [1], in assay [2], in assay [4], in assay [5], in assay [7] and in assay [8] was “inactive” in each case. In addition, the Potency result in assay [11], in assay [18], in assay [15] and in [16] was “inactive” each time. Moreover, the result in [3] was inactive. Also, the activity change, positive = activation in [6] (at 92.4 µM (top of the series)) was 0.0042% (inactive) and -11% (inactive). The Potency entry in assay [9] is “inactive and 19.5 µM (active)”; in assay [10], “inactive and 19.5 µM (active)”; in [14], “inactive and 43.6 µM (active)”; in [19], “inactive and 38.9 µM (active)”; in assay [20], “inactive and 43.6 µM (active)”. Also, the max response in [12] was 4.37% (inactive) and 7.91% (inactive).
